What was measured:
Assay in all cases: log2 ratio of Biotin-Ahx-Ub-VS probe labelling (fragment/DMSO); higher = less target engagement (more negative = stronger competition), active = hit call of the paper (q ≤ 0.05, log2 ratio ≤ -1)
Details in all cases: compound concentration: 200 uM; treatment time: 3 h
USP9X = USP9X (UniProt Q93008)
In short: (§1)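 In triplicate, 495 µg of HEK293T lysate per sample was incubated with fragment at 200 µM or vehicle for 3 h. Biotin-Ahx-Ub-VS was then added to 0.5 µM final for 1 h, and labelled DUBs were captured with NeutrAvidin, digested with LysC and trypsin, and measured by diaPASEF LC-MS/MS. Data are average log2 fragment/vehicle ratios by unpaired t-test from global-median-normalised Spectronaut label-free quantities, restricted to proteins with ≥2 unique peptides.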

UniProt O00487 = biological target: UniProt O00487
In short: as §1

UniProt O00507 = biological target: UniProt O00507
Sequence of UniProt O00507 (O00507 whole entry): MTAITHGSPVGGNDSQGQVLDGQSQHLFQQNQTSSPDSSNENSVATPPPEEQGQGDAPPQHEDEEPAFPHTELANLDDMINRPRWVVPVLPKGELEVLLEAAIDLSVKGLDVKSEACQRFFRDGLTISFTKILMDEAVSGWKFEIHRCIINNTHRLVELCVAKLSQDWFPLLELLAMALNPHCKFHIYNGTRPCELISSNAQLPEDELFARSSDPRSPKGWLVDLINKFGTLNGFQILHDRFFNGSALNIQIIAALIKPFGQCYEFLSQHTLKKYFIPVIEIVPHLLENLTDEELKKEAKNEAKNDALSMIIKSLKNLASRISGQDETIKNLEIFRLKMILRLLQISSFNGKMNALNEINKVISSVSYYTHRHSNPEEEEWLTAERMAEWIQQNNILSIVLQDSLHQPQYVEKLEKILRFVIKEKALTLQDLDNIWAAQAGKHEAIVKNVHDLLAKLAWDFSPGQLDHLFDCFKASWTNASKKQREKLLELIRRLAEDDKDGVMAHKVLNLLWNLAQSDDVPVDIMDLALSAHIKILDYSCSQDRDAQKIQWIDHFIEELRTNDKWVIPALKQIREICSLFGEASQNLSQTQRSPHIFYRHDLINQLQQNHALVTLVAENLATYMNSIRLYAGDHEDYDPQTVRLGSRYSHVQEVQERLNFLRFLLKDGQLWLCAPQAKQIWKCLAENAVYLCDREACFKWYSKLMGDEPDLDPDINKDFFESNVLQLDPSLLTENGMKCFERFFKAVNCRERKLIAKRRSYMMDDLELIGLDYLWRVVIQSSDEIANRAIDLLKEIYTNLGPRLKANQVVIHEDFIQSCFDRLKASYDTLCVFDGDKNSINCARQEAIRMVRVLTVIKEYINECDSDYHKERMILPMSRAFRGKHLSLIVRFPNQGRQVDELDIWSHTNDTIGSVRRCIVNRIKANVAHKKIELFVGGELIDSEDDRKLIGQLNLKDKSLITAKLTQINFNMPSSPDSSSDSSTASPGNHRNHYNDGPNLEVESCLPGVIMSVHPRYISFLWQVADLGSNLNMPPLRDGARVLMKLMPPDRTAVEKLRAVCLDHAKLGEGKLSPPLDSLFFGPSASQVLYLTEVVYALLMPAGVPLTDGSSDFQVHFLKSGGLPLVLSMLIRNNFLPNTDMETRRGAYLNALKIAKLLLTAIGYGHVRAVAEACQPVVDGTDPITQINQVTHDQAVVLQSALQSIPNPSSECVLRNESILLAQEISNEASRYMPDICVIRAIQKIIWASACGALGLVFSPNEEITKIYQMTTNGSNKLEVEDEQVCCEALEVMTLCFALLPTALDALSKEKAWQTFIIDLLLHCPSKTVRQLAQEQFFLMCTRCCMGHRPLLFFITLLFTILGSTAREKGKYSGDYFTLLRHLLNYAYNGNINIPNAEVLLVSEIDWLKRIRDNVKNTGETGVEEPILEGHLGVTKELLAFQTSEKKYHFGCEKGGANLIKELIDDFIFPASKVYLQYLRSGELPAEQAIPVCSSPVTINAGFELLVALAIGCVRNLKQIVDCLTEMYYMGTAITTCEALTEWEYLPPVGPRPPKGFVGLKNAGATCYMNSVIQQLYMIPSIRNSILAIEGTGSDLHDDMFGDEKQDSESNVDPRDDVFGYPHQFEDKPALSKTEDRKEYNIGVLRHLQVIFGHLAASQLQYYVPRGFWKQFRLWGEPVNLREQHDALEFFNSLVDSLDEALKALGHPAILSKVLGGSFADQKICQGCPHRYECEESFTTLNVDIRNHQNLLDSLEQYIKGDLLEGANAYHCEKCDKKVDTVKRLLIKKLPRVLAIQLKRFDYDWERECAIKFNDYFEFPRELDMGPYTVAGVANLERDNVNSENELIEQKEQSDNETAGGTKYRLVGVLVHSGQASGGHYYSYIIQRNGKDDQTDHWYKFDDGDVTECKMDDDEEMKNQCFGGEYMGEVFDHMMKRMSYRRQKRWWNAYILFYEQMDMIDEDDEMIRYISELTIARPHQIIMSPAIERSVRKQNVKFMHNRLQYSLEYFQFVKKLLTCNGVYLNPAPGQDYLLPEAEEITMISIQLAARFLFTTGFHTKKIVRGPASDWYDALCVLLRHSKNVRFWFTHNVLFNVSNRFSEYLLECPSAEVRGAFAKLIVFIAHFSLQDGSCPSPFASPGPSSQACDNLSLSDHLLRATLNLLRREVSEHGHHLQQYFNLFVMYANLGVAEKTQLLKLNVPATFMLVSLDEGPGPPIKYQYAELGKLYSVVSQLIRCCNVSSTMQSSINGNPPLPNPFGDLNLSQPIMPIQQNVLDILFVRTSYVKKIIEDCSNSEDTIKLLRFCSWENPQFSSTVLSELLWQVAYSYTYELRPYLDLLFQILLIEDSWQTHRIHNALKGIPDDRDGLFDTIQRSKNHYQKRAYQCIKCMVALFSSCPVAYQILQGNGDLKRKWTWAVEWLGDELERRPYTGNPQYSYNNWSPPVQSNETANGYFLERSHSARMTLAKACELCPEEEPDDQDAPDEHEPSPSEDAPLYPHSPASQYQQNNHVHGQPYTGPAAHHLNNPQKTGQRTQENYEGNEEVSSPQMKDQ
In short: as §1

UniProt P51784 = biological target: UniProt P51784
In short: as §1

UniProt Q5T2D3 = biological target: T1, UniProt Q5T2D3
T1 sequence (whole entry): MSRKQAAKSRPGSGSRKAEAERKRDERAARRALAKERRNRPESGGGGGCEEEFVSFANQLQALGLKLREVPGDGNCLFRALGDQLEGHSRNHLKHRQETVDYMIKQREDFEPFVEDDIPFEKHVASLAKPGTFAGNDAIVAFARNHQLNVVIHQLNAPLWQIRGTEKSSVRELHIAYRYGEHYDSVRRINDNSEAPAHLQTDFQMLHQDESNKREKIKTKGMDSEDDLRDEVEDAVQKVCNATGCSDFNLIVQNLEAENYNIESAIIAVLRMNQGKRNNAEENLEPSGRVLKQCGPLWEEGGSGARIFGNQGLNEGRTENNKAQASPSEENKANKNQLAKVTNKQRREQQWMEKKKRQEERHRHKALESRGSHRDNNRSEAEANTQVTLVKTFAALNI
In short: as §1

UniProt Q8TE49 = biological target: T2, UniProt Q8TE49
T2 sequence (whole entry): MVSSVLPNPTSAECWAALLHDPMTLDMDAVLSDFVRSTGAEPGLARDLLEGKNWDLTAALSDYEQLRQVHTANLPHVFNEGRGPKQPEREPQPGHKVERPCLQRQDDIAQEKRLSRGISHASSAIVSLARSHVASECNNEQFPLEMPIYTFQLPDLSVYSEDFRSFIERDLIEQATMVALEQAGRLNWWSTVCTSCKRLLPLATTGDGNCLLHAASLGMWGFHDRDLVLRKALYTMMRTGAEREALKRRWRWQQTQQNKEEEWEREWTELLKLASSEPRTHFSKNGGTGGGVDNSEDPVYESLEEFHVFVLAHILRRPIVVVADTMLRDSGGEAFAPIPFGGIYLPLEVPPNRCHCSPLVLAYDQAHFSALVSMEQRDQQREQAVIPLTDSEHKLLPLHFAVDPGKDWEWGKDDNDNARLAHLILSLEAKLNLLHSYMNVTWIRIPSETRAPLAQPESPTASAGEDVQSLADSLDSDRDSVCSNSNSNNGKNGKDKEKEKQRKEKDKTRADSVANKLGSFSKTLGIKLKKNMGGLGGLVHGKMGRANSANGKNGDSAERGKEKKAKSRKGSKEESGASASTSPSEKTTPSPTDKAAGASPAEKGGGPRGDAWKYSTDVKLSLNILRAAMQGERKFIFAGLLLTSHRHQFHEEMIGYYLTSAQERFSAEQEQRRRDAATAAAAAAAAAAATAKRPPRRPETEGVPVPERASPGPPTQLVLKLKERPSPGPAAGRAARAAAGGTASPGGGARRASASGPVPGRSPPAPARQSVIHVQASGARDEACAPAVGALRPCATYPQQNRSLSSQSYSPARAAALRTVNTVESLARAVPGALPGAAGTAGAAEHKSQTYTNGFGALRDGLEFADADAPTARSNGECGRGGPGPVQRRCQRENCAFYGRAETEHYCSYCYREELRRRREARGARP
In short: as §1

UniProt Q9P2H5 = biological target: T3, UniProt Q9P2H5
T3 sequence (whole entry): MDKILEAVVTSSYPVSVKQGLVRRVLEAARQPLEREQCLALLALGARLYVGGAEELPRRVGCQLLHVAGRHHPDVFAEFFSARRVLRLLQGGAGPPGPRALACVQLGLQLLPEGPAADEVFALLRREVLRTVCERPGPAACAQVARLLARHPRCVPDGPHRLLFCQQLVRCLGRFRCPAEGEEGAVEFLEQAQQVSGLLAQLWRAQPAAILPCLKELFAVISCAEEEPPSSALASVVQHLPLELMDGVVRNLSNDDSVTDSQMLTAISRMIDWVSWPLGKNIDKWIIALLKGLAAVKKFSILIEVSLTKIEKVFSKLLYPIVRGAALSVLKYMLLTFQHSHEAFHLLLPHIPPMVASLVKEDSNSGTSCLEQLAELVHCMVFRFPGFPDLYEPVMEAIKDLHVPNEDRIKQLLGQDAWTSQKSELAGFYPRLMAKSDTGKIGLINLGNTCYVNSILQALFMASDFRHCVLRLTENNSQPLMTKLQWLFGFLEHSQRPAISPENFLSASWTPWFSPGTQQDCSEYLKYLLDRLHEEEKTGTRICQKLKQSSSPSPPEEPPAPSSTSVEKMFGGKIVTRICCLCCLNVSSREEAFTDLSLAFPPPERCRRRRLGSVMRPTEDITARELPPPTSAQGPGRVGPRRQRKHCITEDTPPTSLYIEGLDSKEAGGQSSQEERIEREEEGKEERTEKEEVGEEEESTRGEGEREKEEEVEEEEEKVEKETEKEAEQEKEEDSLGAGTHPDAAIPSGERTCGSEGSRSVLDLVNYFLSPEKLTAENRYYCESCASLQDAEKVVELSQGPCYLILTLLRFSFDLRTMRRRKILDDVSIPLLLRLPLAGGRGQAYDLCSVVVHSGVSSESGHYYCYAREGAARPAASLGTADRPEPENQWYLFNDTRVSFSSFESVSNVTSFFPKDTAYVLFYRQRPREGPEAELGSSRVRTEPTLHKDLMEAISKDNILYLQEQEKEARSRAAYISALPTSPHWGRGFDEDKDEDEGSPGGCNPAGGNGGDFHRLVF
In short: as §1

UniProt Q9UGI0 = biological target: T4, UniProt Q9UGI0
T4 sequence (whole entry): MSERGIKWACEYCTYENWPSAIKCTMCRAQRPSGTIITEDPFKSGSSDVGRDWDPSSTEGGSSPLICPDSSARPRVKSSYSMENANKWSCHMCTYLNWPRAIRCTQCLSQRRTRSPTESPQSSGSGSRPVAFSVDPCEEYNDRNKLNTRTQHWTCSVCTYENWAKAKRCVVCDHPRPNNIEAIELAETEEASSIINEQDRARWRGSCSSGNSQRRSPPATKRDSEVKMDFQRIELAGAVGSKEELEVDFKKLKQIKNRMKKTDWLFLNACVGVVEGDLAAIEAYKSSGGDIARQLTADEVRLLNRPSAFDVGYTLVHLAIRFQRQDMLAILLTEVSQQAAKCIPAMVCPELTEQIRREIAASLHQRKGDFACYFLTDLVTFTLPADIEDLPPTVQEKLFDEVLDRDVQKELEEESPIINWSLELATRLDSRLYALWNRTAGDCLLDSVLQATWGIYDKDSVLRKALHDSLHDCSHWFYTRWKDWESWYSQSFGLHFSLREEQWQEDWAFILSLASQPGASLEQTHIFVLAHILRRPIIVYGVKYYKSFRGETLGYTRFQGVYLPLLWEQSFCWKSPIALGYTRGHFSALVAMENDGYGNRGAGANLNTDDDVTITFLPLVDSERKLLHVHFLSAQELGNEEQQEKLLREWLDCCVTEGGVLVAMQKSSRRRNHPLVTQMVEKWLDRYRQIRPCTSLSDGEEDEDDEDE
In short: as §1

YOD1 = biological target: T5, YOD1 (UniProt Q5VVQ6)
T5 sequence (whole entry): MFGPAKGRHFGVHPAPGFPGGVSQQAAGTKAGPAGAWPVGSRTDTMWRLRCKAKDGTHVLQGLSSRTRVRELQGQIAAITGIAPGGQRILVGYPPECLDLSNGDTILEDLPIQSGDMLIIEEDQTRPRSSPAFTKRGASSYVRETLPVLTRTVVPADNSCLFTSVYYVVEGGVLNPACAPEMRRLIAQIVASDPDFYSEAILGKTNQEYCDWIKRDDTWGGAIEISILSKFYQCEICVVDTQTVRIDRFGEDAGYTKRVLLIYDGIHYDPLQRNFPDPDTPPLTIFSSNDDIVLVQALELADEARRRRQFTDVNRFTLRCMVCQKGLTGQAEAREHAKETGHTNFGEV
In short: as §1

Measured: log2 ratio of Biotin-Ahx-Ub-VS probe labelling

Sequence of USP9X (Q93008 whole entry, the tested form may be a part): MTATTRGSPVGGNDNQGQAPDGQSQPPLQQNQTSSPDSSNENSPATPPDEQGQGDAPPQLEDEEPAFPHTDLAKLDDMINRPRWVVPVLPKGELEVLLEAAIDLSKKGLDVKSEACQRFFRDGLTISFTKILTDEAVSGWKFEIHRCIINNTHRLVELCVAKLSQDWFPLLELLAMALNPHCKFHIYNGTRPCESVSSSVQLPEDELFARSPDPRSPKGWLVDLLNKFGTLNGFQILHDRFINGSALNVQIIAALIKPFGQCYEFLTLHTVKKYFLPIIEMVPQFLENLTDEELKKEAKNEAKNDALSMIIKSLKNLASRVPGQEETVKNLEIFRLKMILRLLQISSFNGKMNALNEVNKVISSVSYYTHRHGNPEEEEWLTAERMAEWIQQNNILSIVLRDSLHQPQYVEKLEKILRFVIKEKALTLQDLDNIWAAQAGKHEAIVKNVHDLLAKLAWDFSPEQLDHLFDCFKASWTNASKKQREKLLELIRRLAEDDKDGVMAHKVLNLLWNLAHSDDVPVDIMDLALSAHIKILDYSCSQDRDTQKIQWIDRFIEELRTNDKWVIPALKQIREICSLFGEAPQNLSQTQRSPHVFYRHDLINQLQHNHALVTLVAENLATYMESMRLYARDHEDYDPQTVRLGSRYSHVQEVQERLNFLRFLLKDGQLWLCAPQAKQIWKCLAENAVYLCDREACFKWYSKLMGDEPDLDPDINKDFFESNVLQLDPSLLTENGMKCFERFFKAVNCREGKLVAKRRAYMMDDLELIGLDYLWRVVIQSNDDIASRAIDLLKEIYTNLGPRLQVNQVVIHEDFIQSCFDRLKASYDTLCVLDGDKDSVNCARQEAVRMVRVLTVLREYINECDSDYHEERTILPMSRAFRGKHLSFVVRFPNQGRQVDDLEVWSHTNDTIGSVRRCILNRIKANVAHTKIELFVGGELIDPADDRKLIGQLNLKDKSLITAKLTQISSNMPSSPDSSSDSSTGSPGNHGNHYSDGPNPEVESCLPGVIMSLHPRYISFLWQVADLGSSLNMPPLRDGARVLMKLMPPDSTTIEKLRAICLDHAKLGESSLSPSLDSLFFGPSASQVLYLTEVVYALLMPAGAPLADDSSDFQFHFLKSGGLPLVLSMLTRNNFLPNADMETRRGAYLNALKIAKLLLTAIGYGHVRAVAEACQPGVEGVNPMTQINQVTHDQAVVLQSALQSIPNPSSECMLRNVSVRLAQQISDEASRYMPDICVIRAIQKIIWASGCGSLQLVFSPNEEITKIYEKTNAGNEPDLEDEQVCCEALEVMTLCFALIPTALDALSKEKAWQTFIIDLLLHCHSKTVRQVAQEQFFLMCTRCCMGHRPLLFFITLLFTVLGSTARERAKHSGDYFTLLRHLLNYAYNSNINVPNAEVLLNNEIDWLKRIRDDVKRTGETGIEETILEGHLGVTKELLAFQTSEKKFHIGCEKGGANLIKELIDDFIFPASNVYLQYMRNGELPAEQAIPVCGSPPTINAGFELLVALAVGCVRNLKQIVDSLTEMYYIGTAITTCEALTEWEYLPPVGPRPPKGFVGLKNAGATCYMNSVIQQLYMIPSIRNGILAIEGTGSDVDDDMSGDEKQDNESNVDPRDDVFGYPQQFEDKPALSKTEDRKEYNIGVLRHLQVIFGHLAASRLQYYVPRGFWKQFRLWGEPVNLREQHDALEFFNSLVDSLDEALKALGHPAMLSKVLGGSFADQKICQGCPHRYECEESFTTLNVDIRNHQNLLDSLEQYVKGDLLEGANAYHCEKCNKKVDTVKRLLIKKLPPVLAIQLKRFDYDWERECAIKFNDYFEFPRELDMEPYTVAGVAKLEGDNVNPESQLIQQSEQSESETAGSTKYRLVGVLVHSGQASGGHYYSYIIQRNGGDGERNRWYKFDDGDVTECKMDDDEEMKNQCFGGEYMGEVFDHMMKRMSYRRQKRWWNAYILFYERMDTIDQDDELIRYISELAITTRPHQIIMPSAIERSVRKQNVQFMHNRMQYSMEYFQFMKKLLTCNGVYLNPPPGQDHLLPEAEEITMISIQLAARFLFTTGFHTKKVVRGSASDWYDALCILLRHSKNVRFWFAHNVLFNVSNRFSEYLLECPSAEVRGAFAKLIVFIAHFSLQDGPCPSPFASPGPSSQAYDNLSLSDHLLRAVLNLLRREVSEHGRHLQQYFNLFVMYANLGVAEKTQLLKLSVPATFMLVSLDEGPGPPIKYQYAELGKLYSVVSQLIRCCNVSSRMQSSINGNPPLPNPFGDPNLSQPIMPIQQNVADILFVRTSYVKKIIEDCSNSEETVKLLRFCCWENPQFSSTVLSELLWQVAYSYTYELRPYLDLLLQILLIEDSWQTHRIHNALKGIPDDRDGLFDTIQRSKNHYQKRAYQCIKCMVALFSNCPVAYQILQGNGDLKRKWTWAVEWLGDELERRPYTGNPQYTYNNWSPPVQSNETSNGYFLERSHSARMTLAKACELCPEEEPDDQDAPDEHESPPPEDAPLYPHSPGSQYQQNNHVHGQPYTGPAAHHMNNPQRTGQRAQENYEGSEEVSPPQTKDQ

Cc1cc(C2CCCN2C(=O)CCl)nn1C.Cl (centres undefined)
inactive: USP9X -0.131 | UniProt O00487 -0.229 | UniProt O00507 -0.0169 | UniProt P51784 -0.386 | UniProt Q5T2D3 -0.106 | UniProt Q8TE49 -0.432 | UniProt Q9P2H5 -0.247 | UniProt Q9UGI0 0.115 | YOD1 -0.199

— the supplement of paper PMC11732987, “Enantioselective OTUD7B fragment discovery through chemoproteomics screening and high-throughput optimisation” (Communications Chemistry, 2025)
